Screening data from PubChem BioAssay.
Rows were chosen to be rich in hits. Some 11% of all compounds tested hit in one or more screens of this group.
ALDH1A1 inh: inhibitors of human aldehyde dehydrogenase 1A1 | Purified ALDH1A1, NADH fluorescence, propionaldehyde substrate | Potency, µM (top dose mostly 75.3 µM), for the others: at the top dose activity, negative = inhibition, hits mostly inhibitors | 220,000 tested, 7.3% active;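 note: potency is the fitted concentration of half-maximal effect; plate controls were no enzyme wells and a reference inhibitor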
KDM4E inh: blocks human JMJD2E demethylase activity | B2RXH2 | JMJD2E catalytic domain, FDH-coupled NADH fluorescence (FDH is formaldehyde dehydrogenase) | Potency, µM (top dose mostly 57.1 µM), inactives show top-dose activity change, negative = inhibition, usual class: inhibitors | 230,000 tested, 1.6% active | AID 2147;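 note: potency is the fitted concentration of half-maximal effect; 0% = wells with enzyme and -100% = buffer wells without enzyme; nearly all actives have a fitted effect of over 50% in size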
Target sequence (B2RXH2 1-337 limits assumed): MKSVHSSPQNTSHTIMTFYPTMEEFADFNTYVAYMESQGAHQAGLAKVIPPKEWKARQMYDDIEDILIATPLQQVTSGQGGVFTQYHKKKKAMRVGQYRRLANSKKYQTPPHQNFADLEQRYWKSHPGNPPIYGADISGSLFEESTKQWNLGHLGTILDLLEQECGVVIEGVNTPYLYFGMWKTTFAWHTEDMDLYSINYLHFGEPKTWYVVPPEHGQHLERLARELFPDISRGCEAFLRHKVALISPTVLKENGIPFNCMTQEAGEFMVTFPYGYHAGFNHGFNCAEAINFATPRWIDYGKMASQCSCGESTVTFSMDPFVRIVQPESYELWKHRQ
PNC assembly inh: blocks assembly of the perinucleolar compartment. AID 2417. activity change (PNC), negative = inhibition, % at 10 µM. PC3M PTB-GFP, PNC prevalence imaging, 16 h; stronger effect = lower value. 140,000 tested, 3.1% active;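 active = readout at or below -70, meaning at least 70% loss of cells showing the perinucleolar compartment, a nuclear body marking cancer cells; inconclusive = readout between -30 and a set limit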;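 note: plate controls were DMSO wells for no effect and camptothecin positive control wells for full effect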
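PC3M cells stably expressing PTB-GFP, 750–1000 cells/well, treated 16 h at 37 °C with compound (23 nl of library stock), in duplicate. After paraformaldehyde fixation and Hoechst stain, imaged at 20x; PNC prevalence scored by image analysis.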
HPGD inh: blocks human HPGD enzyme activity | P15428 | purified HPGD, NADH fluorescence kinetic, PGE2 substrate | Potency, µM, inactives show at the top dose activity change, negative = inhibition, usual class: inhibitors | 150,000 tested, 4.3% active | AID 894; note: potency is the fitted concentration of half-maximal effect
Target sequence (P15428 whole entry, looked up): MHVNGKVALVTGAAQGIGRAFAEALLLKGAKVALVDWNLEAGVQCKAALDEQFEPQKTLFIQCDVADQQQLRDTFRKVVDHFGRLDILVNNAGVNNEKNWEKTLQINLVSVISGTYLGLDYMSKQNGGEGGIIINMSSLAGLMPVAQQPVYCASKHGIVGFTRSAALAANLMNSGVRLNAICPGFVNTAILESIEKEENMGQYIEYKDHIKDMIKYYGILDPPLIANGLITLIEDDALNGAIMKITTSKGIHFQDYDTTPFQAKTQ
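20 nM HPGD preincubated 15 min at room temperature with compound in 50 mM Tris-HCl pH 8, 0.01% Tween 20. Started with 1 mM NAD+ and 30 uM prostaglandin E2; NADH fluorescence (360/450 nm) read 5 times over 30-s intervals, last minus first.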
* hit, by the source's call; ? = inconclusive; nt = no result shown; [ ] = another dose, or the depositor's remark. Unless noted, calls come from the whole dose curve; as a rule, active = well fitted inhibition curve with a large enough effect (not every such curve was filed as active); inconclusive = small, poorly fitted or top-dose-only effect, or another doubt; inactive = no such curve, though single readings can be large or run the other way. Unless noted, % is set by controls: 0 for no effect and ±100 for the full control effect.

SMILES	ALDH1A1 inh	KDM4E inh	PNC assembly inh	HPGD inh
CCC1CCCCN1C(=O)CSc1nnc(-c2ccc(Cl)cc2)o1 (centres undefined)	5%	-10%	-29	-18%
Cc1ccc(C(=O)c2cc([N+](=O)[O-])ccc2N2CCOCC2)cc1	?	7%	-96*	-6%
O=C(O)CNC(=S)N(Cc1ccccc1F)C1CCCCC1	?	-8%	nt	nt
CN1C(=O)/C(=C/c2ccccc2OCc2ccc(F)cc2)N(C)C1=S	-4%	-3%	-20	-23%
Cc1cc(C)nc(SCc2nnc(SCC(=O)O)n2-c2ccccc2)n1	8%	4%	nt	nt
O=C(/C=C/C=C/c1ccccc1)CC1(O)C(=O)N(CCc2ccccc2)c2ccccc21 (centres undefined)	?	-9%	30	-14%
OC1CCCN(Cc2ccc3c(c2)Cc2ccccc2-3)C1 (centres undefined)	4%	-6%	?	-3%
O=C(Nc1nccs1)c1sc2cc(Cl)ccc2c1Cl	?	?	57	?
O=C(Nc1cc(S(=O)(=O)N2CCOCC2)ccc1N1CCCC1)c1ccc2c(c1)S(=O)(=O)c1ccccc1C2=O	2.2µM*	-5%	nt	nt
CCOc1ccc(NC(c2ccccn2)c2oc(CO)cc(=O)c2O)cc1 (centres undefined)	?	22µM*	nt	nt
CC(C)N(Cc1ccccc1)C(=O)COC(=O)/C=C/c1cnc2ccccc2n1	16µM*	-4%	nt	nt
COc1ccc(CNC(=O)C(C)Cc2ccccc2)cc1O (centres undefined)	-7%	?	51	-13%
Cc1ccc(C(=O)OCC2OC3OC(C)(C)OC3C2O)cc1 (centres undefined)	0%	-10%	-30	4µM*
CCOc1ccc(C(C)C)cc1S(=O)(=O)N1CCOCC1	8.9µM*	5%	nt	nt
COc1ccc(NC(=S)Nc2ccccc2)cc1	4%[13.5 µM]	-3%	nt	-1%
O=S(=O)(c1ccc2c(c1)CCCN2)N1CCCC2CCCCC21 (centres undefined)	-10%	-22%	nt	nt
Fc1c(F)c(F)c(N=Cc2ccc3ncccc3c2)c(F)c1F	8.9µM*	3%	-30	-7%
CCCNC(=O)Cn1c(=O)oc2ccccc21	0%	-11%	-29	-6%
CCOC(=O)CC(=O)CSc1ncnc2c1cnn2-c1ccccc1	22µM*	-14%	3	-19%
O=C(Cn1c(=O)n(Cc2ccco2)c(=O)c2c3c(sc21)CCCCC3)Nc1ccccc1	7.1µM*	?	6	?
CC(=O)C(Sc1nn(C)c(=S)s1)C(=O)Nc1ccccc1 (centres undefined)	4.5µM*	?	3	?
COc1ccccc1N1CCN(C(=O)CCn2c(=O)[nH]c3ccccc3c2=O)CC1	11%	3%	-107*	-6%
CC(=O)N1CCC2(CCCN(Cc3cc(C(F)(F)F)cc(C(F)(F)F)c3)C2)CC1	0%	nt	nt	-6%
CC1(C)CC(=O)c2cnc(N3CCc4ccccc43)nc2C1	nt	1%	nt	nt
Oc1c(C(Nc2nccs2)c2ccc(C(F)(F)F)cc2)ccc2cccnc12 (centres undefined)	-3%	3.5µM*	nt	nt
SMILES	ALDH1A1 inh	KDM4E inh	PNC assembly inh	HPGD inh
COCCn1cnnc1SCC(=O)Nc1ccc(Br)cc1F	13µM*	11%	nt	nt
CC(C)(C)NC(=O)CN(CCc1ccccc1)C(=O)c1csnn1	-3%	-1%	nt	nt
CCOC(=O)c1sc(NC(=O)c2cccnc2)c(C#N)c1C	-8%	3%	-25	-19%
CCCCOP(=O)(c1ccc(N(C)C)cc1)C(O)c1ccncc1 (centres undefined)	-15%	22µM*	11	-22%
Cc1ccccc1C(=O)Nc1ccc2c(C#N)c3nc4ccccc4nc3n2c1	?	?	14	-20%
Cc1ccnc(NC(=O)CCC(=O)N(CC(=O)NC2CCCCC2)C2CCCC2)c1	nt	-3%	nt	nt
COc1cccc(-c2cncnc2NCc2ccccc2)c1	?	0%	nt	14µM*
COCCNC(=O)c1ccc2c(=O)n(CCCN3CCCC3=O)c(=S)[nH]c2c1	?	-1%	nt	nt
Cc1ccccc1CSCC(Nc1ccc(C(=O)O)cc1[N+](=O)[O-])C(=O)O (centres undefined)	16µM*	1%	?	-9%
CCOC(=O)Cc1csc(SCC(=O)NC2CCCCC2)n1	1%	-5%	28	?
CCNC(=S)NNC(=O)c1cc(Br)cs1	?	5%	37	-23%
O=C(O)CC12CC3CC(C1)CC(n1ncc(NCC4CCCO4)c(Cl)c1=O)(C3)C2 (centres undefined)	25µM*	-10%	nt	nt
COc1ccc(N=CC2=C(O)c3ccccc3C2=O)cc1	2%	12%	?	-12%
N=C1/C(=C\c2coc3ccc(O)cc3c2=O)C(=O)N=C2SC=CN12	16µM*	0%	nt	nt
Cc1ccc(S(=O)(=O)N2CCN(CC(=O)NC3CCCc4ccccc43)CC2)cc1C (centres undefined)	0.45µM*	-3%	36	-10%
Cc1cc(=O)n(CCc2ccccc2)c(O)c1C#N	-18%	11µM*	28	-17%
COc1cc(C2NC(=O)C(C#N)=C(S)N2c2ccc(C)cc2)ccc1OC(C)C (centres undefined)	-102%	-2%	?	25µM*
O=C(CCCCn1c(=S)[nH]c2ccsc2c1=O)NCc1ccco1	5%	-7%	40	14µM*
CN(C)S(=O)(=O)c1cccc(NC(=O)COC(=O)c2ccc(Br)o2)c1	3%	1%	109	0%
COc1ccc(OC)c(Cc2nnc(CCC(=O)NCc3ccsc3)o2)c1	0%	3%	nt	nt
C[C@H]1C[C@]2(O[C@@H]2C)C(=O)O[C@@H]2CCN(C)C/C=C(/COC(=O)[C@]1(C)O)C2=O	6%	-3%	nt	-5%
O=C(NCc1ccco1)C1CCN(c2ccc(S(=O)(=O)N3CCOCC3)cc2[N+](=O)[O-])CC1	4%	-5%	nt	nt
S=c1[nH]c2cc3c(cc2[nH]1)OCCO3	nt	-1%	nt	nt
Cc1cccc(CSc2ccc(-c3ccco3)nn2)c1	?	-28%	?	-19%
N#C/C(=N\Nc1ccccc1Cl)C(=O)c1ccccc1	-67%	6%	26	28µM*
SMILES	ALDH1A1 inh	KDM4E inh	PNC assembly inh	HPGD inh
Cc1cccc(CNc2ncncc2-c2cccc(NS(C)(=O)=O)c2)c1	?	?	nt	16µM*
CC1(C)CC(=O)C2=C(C1)OC(N)=C([N+](=O)[O-])C2c1ccc(F)cc1 (centres undefined)	nt	5%	nt	nt
CC(C)=CCN1CCN(CCC2=C(C)CCCC2(C)C)CC1CCO (centres undefined)	6%	-4%	nt	nt
CSc1ccc2c(c1)N(CCC1CCCCN1C)c1ccccc1S2 (centres undefined)	1%	?	-115*	-3%
Cc1cc(C)nc(SCCn2c(N3CC(C)OC(C)C3)nc3c2c(=O)n(C)c(=O)n3C)n1 (centres undefined)	8%	4%	nt	nt
O=C(Cn1cnc2ccccc2c1=O)Nc1nnc(SCc2ccccc2)s1	9%	2%	17	22µM*
O=S(=O)(Cc1ccccc1)N1CCCCC1	-4%	-11%	23	32µM*
O=S(=O)(c1ccc(Cl)c(NC(=S)N/N=C/c2c(F)cccc2F)c1)N1CCOCC1	-15%	-5%	-14	nt
CCc1ccccc1N1CSC2=C(C#N)C(c3ccccc3F)CC(=O)N2C1 (centres undefined)	2.8µM*	32µM*	?	5.6µM*
COc1ccc(NC(=O)/C(=C/c2ccc3c(c2)OCO3)NC(C)=O)cc1	4%	4%	-28	-19%
COc1ccccc1-c1nnc(SCC(=O)Nc2ccc(S(N)(=O)=O)cc2)n1C	?	6%	46	-5%
O=C(NCc1ccco1)c1cnccn1	28µM*	-14%	?	-17%
CN(C)c1ccc(/C=C/c2ccc3ccccc3[n+]2C)cc1	-15%	-21%	5	-2%
